Drawing on PubChem BioAssay (NCATS), this text covers Potency for 40 compounds.

Each structure is given as a SMILES string. Unmarked numbers belong to inactive results. No rule for the calls is given here. A value given as a limit tells only on which side of the number the result lay.
Potency is read from the fitted curve at half-maximal effect.

The subject of this assay is HIV-1 nucleocapsid protein NCp7 (binding to TG oligonucleotide). The experiment in a line: HIV Nucleocapsid (AID 346).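 Also: potency is for inhibitors that block NC binding and lower polarization.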 Conditions: HIV-1 NC / fluorescein-TGTGTGTG probe, fluorescence polarization. In outline: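 HIV-1 NC (100 nM) binding to fluorescein-labelled ssDNA TG4xF (10 nM) in Hepes pH 7.5, 250mM NaCl, 1uM ZnCl2, TCEP and 2-mercaptoethanol; compounds pin-transferred, 1 hr room temperature, fluorescence polarization read on CCD imager.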
Take `COc1ccc(CNc2ncnc3ccc(-c4ccc(N(C)C)cc4)cc23)c(OC)c1`: the Potency is over 20 µM.
The figure for `CS(=O)(=O)Nc1cccc(-c2ccc3ncnc(Nc4ccccc4)c3c2)c1` is over 20 µM; for `COc1ccccc1-c1cncnc1Nc1ccccc1` it is over 20 µM.
Turning to `COc1ccc2[nH]cc(CCNc3cc(-c4ccc5c(c4)OCO5)ncn3)c2c1`, the Potency is over 20 µM.
The figure for `COCCNc1nc(-c2ccoc2)nc2ccccc12` is over 20 µM.
The figure for `c1ccc2c(-n3ccnc3)nc(-c3ccoc3)nc2c1` is over 20 µM.
The value for `COCCn1c(=O)c(-c2cc(F)cc(F)c2)nc2cncnc21` was over 20 µM; that for `CCNc1ncc2nc(-c3ccc(Cl)cc3)c(=O)n(C)c2n1` was over 20 µM.
Turning to `COC(=O)N1CCC2(CCCN(Cc3ccc(C#N)cc3)C2)CC1`, the Potency is over 20 µM.
Regarding `Cn1c(=O)c(-c2cccc(C#N)c2)nc2cnc(Oc3ccccc3)nc21`, the Potency was over 20 µM.
The value for `CN(C)C(=O)c1ccc(-c2cncnc2NCCc2cnc[nH]2)cc1` was over 20 µM; that for `CN(C)c1ccc(-c2cc(Nc3ccc(F)cc3)ncn2)cc1` was over 20 µM.
In the case of `CNc1nc(-c2cccc(NS(C)(=O)=O)c2)nc2ccccc12`, the Potency is over 20 µM.
For the compound `Cn1c(=O)c(-c2cc(F)cc(F)c2)nc2cnc(N3CCOCC3)nc21`, the Potency was over 20 µM.
Consider `COc1ccc(C(=O)N2CCC3(CCCN(C)C3)CC2)cc1`, for which the Potency was over 20 µM.
The figure for `COCCn1c(=O)c(-c2ccc(F)cc2)nc2cnc(Oc3ccc(OC)cc3)nc21` is over 20 µM; for `N#Cc1cccc(-c2ccc3ncnc(NCc4cccnc4)c3c2)c1` it is over 20 µM; for `COc1ncc2nc(-c3ccc(Cl)cc3)c(=O)n(-c3ccccc3)c2n1` it is over 20 µM.
With `CN1CCN(c2ncc3ncc(=O)n(C4CC4)c3n2)CC1`, the Potency is over 20 µM.
The value for `Cn1cccc1C(=O)N1CCC2(CC1)CCN(C(c1ccccc1)c1ccccc1)CC2` was over 20 µM.
The value for `Cc1noc(C)c1-c1nccc(Nc2ccc(F)cc2)n1` was over 20 µM; that for `O=c1c(CCc2ccccc2)nc2cnc(N3CCOCC3)nc2n1C1CC1` was over 20 µM; that for `CNc1ncnc2ccc(-c3ccccc3OC)cc12` was over 20 µM.
The value for `CC(C)CN1CC[C@@]2(CCCN(C(=O)c3cc(C(F)(F)F)cc(C(F)(F)F)c3)C2)C1` was over 20 µM.
For `COc1ccc(C(=O)N2CCC3(CCCN(C(c4ccccc4)c4ccccc4)C3)CC2)cc1`, the Potency was over 20 µM.
The value for `c1csc(CNc2ncnc3ccc(-c4ccc5c(c4)OCO5)cc23)c1` was over 20 µM; that for `O=C(Nc1cccc(F)c1)N1CC2(CCN(C(=O)c3ccco3)CC2)C1` was over 20 µM; that for `CN(C)c1ncc2nc(-c3cc(F)cc(F)c3)c(=O)n(C)c2n1` was over 20 µM.
The value for `O=c1c(-c2cc(F)cc(F)c2)nc2cnc(Oc3ccccc3)nc2n1C[C@H]1CCCO1` was over 20 µM.
As to `Cc1nc2cnc(N3CCOCC3)nc2n(CCC#N)c1=O`, the Potency was over 20 µM.
The value for `Cn1cccc1C(=O)N1CCC2(CC1)CN(C(=O)Nc1cccc(F)c1)C2` was over 20 µM; that for `COc1ccccc1CN1CCC2(CC1)CCN(S(C)(=O)=O)CC2` was over 20 µM; that for `O=C(c1cc(C(F)(F)F)cc(C(F)(F)F)c1)N1CCC2(CC1)CN(c1ccccc1)C2` was over 20 µM.
The value for `Cc1cccc(CNc2cc(-c3ccccc3CN(C)C)ncn2)c1` was over 20 µM; that for `N#Cc1ccccc1-c1cncnc1NCc1cccnc1` was over 20 µM.
As to `COCCNc1nc(-c2ccccc2CN(C)C)nc2ccccc12`, the Potency is over 20 µM.
Regarding `COCCn1c(=O)c(-c2ccc(Cl)cc2)nc2cncnc21`, the Potency is over 20 µM.
The value for `O=c1c(-c2cc(F)cc(F)c2)nc2cncnc2n1C1CC1` was over 20 µM.
Regarding `COc1ccc(CNc2nc(-c3ccccc3OC)nc3ccccc23)c(OC)c1`, the Potency is over 20 µM.
Take `N#CCCn1c(=O)c(-c2cc(F)cc(F)c2)nc2cnc(Oc3ccccc3)nc21`: the Potency was over 20 µM.
